Assay results: ChEMBL document CHEMBL3988442, “University of Dundee, Small-Polar-MMV Screening Library” (2021)
For part of these data: Results with a measured potency or affinity are listed apart.

Legend:
Set-up in all cases: scale not given: direction of the effect not stated beside the values
[1] = target: Protein translocase subunit SecA (Escherichia coli (strain K12)) (UniProt P10408); test: Assay to Identify E. coli SecA ATPase Inhibitors; type: functional; conditions: 30 µM
[2] = target: T1, Ubiquitin-activating enzyme e1, putative (Leishmania donovani (strain BPK282A1)) (UniProt E9BSI1); test: Leishmania donovani Ubiquitin Activating Enzyme (LdE1); type: functional; conditions: 30 µM
T1 sequence (whole entry): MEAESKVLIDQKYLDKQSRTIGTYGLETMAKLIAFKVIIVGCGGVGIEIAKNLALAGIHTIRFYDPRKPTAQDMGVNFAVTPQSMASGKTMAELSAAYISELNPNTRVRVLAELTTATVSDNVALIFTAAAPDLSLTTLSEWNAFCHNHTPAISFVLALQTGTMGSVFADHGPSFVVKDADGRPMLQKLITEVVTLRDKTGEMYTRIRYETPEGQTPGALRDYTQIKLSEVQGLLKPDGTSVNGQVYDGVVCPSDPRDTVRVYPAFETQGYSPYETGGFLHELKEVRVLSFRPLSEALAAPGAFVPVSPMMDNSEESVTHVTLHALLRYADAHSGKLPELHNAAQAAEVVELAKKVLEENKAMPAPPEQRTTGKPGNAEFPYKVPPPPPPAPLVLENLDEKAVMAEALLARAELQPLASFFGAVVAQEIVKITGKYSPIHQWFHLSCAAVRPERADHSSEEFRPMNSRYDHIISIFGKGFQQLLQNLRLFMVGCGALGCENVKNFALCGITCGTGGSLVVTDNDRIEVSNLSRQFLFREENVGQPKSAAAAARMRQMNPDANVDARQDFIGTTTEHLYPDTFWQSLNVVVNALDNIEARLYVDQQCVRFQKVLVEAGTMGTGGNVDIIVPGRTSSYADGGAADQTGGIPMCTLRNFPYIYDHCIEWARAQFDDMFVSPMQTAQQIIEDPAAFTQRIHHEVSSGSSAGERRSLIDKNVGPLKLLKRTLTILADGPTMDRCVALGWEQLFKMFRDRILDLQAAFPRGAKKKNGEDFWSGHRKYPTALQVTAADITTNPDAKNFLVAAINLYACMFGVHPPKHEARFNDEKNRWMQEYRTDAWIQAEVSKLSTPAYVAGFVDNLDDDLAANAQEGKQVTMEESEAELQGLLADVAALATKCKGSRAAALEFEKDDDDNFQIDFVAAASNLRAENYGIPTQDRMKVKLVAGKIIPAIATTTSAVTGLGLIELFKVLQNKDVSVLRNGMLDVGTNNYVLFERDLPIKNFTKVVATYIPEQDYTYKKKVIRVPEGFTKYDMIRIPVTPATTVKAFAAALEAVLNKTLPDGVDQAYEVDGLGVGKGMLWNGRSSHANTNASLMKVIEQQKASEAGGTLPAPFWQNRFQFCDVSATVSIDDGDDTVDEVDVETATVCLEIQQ

[3] = target: AMP-activated protein kinase, AMPK (Homo sapiens) (UniProt P54646+O43741+P54619+Q9UGJ0+Q9Y478+Q13131+Q9UGI9); test: AMP-dependent Kinase enzyme assay. An in vitro enzyme assay that detects ADP turnover that is directly proportional to AMPK activity. This uses naive AMPK that is activated during the assay with MK-8722; type: functional; conditions: 30 µM
[4] = target: Sialic acid-binding Ig-like lectin 9 (Homo sapiens) (UniProt Q9Y336); test: Hs-Siglec9 ALPHAscreen SOP 20170721; conditions: 10 µM
Sequence of Sialic acid-binding Ig-like lectin 9 (Homo sapiens) (Q9Y336 whole entry): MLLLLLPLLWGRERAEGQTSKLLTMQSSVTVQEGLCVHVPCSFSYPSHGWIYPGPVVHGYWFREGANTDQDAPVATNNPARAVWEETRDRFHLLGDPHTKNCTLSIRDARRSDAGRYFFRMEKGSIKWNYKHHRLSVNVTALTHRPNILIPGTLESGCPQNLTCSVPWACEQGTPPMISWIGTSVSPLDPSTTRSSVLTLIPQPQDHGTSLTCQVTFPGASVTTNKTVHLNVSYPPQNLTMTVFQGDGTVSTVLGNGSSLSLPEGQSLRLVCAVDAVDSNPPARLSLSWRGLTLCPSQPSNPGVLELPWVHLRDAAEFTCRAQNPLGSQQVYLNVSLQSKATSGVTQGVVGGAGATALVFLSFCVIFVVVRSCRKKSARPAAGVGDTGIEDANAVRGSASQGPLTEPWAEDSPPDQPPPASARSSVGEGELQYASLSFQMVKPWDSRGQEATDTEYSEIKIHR

Trypanosoma cruzi = test: Trypanosoma cruzi phosphomannomutase and mannose-1-phosphate guanylyltransferase assay; type: functional; conditions: 10 µM
[5] = target: T2, Arginase-2, mitochondrial (Homo sapiens) (UniProt P78540); test: in vitro enzyme assay to detect the production of urea directly proportional to the activity of Arginase II; type: functional; conditions: 33.3 µM; further: in the data most compounds retested in dose-response had high values
T2 sequence (whole entry): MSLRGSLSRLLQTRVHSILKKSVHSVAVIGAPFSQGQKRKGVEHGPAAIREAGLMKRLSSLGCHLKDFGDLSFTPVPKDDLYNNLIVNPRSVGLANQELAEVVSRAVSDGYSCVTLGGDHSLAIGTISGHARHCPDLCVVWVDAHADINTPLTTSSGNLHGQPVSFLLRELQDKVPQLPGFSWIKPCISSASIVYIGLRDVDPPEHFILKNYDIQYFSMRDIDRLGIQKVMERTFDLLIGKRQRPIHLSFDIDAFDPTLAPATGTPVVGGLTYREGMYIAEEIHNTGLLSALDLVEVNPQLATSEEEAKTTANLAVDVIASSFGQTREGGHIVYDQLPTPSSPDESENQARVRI

[6] = target: T3, Proteasome subunit beta (Trypanosoma cruzi) (UniProt O96673); test: Trypanosoma cruzi proteasome chymotrypsin-like activity (TcProtChymo) assay.; further: in the data most compounds retested in dose-response had high values; type: functional; conditions: 9.37 µM
T3 sequence (whole entry): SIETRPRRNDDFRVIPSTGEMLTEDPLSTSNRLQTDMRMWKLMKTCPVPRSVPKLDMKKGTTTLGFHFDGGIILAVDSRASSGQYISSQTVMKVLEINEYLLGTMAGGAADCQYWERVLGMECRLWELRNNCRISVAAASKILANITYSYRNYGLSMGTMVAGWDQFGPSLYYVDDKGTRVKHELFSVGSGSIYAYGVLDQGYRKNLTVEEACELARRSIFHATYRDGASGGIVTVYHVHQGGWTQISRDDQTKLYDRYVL

Homo sapiens = species on record: Homo sapiens; test: To identify inhibition of the IFN signalling (Jak-Stat) pathway via expression of an eGFP reporter gene under the control of an IFN-stimulated response element (ISRE) containing MxA promoter.; type: functional; conditions: 30 µM
[7] = target: T4, Tyrosyl-tRNA synthetase, putative (Trypanosoma cruzi (strain CL Brener)) (UniProt Q4DSP6); test: Trypanosoma cruzi tyrosyl tRNA synthetase (TcYRS) _High Tyrosine SOP; type: functional; conditions: 30 µM; further: in the data most compounds retested in dose-response had high values
T4 sequence (whole entry): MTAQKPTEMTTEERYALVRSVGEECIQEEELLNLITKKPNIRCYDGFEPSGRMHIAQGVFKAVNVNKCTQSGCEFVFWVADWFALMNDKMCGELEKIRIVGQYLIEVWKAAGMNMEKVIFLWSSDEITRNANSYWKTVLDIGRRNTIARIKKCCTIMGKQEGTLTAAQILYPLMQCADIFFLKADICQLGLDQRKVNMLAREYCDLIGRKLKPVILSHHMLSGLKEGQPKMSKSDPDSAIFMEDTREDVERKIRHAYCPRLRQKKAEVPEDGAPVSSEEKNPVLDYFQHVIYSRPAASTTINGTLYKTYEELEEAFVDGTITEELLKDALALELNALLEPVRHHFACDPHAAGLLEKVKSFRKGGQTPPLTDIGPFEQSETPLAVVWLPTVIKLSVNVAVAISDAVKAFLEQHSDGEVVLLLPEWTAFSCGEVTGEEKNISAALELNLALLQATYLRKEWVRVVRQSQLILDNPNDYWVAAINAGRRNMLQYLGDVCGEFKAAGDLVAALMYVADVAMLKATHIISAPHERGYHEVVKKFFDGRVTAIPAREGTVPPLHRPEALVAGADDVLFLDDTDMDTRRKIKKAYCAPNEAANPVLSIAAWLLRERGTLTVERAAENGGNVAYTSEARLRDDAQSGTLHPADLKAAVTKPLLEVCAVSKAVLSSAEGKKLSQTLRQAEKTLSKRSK

[8] = target: T4, Tyrosyl-tRNA synthetase, putative (Trypanosoma cruzi (strain CL Brener)); test: Trypanosoma cruzi tyrosyl tRNA synthetase (TcYRS) SOP; type: functional; conditions: 30 µM
[9] = target: Chromo domain-containing protein 1 (Saccharomyces cerevisiae (strain ATCC 204508 / S288c) (Baker's yeast)) (UniProt P32657); test: ScCHD-1 Enzyme Inhibition Assay; type: functional; conditions: 30 µM; further: in the data most compounds retested in dose-response had high values
Sequence of Chromo domain-containing protein 1 (Saccharomyces cerevisiae (strain ATCC 204508 / S288c) (Baker's yeast)) (P32657 whole entry, the tested form may be a part): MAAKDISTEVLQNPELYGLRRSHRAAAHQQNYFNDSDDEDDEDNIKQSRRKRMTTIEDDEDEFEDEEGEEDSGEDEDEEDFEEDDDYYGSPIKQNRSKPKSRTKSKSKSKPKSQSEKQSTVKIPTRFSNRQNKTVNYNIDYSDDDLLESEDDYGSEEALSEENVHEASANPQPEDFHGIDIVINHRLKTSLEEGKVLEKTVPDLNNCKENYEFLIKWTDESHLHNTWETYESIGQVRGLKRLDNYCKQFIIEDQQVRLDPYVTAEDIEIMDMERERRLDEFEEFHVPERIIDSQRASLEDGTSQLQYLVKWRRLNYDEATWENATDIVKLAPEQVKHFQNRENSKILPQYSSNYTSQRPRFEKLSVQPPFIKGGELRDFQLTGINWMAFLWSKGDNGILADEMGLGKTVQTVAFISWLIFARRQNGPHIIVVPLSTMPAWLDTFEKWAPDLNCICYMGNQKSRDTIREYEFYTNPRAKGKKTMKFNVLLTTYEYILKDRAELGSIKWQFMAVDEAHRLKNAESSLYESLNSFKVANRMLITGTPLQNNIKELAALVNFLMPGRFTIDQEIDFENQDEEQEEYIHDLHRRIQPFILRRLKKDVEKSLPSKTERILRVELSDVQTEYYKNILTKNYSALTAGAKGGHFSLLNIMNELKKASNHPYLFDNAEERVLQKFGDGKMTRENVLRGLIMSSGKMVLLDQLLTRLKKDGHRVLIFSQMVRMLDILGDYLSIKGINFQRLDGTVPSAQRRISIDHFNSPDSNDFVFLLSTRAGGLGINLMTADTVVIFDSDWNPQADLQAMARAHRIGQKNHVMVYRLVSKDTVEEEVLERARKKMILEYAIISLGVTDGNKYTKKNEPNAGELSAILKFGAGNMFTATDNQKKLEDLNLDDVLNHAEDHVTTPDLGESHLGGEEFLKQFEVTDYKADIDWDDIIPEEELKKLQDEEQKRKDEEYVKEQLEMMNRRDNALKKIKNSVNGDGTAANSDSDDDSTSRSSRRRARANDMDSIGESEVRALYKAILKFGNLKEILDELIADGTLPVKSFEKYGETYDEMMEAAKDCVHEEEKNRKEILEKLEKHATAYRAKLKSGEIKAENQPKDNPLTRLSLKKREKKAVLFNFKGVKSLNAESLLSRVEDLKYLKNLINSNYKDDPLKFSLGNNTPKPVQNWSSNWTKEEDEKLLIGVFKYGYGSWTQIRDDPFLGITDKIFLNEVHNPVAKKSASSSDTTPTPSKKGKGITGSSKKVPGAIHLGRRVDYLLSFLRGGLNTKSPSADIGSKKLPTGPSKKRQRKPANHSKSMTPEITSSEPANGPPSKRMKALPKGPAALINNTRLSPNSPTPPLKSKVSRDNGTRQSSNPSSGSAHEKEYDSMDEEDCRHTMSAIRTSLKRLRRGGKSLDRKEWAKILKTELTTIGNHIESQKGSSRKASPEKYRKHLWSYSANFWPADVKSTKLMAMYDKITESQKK

Sequence of Protein translocase subunit SecA (Escherichia coli (strain K12)) (P10408 whole entry): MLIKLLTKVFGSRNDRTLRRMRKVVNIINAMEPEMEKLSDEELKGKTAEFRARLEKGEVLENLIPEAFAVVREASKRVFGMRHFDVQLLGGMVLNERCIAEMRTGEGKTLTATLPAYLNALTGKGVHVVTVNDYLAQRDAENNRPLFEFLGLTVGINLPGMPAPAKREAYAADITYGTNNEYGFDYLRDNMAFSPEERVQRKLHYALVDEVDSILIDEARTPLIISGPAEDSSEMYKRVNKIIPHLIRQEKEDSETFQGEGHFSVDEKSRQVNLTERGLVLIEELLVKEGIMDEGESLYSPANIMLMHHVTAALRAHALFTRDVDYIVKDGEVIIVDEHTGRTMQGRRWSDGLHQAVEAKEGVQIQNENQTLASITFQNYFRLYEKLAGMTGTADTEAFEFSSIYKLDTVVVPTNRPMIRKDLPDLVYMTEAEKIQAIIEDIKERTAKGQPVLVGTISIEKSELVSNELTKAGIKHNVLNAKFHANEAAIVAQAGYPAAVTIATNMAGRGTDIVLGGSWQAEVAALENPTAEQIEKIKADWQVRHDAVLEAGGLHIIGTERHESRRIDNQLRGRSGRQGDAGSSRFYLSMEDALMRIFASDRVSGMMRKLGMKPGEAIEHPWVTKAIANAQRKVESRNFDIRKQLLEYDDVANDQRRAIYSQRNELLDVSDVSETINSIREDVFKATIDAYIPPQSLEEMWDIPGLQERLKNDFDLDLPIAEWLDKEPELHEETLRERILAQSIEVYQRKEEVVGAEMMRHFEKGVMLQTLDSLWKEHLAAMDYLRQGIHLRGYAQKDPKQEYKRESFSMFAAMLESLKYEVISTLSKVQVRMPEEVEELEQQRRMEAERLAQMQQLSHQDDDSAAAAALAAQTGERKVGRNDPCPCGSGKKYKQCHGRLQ

Compound | Percent Effect [1] | Percent Effect [2] | Percent Effect [3] | Percent Effect [4] | Percent Effect (Trypanosoma cruzi) | Percent Effect [5] | Percent Effect [6] | Percent Effect (Homo sapiens) | Percent Effect [7] | Percent Effect [8] | Percent Effect [9]
CC(=O)N(C)c1nc(CN2CCOC(Cn3cccn3)C2)cs1 (stereo unspecified) | 1.46% | 8.11% | -1.27% | 15.7% | 3.09% | 17.1% | 15.9% | 10.3% | 4.76% | 12.2% | -5.18%
CC(C)COCc1cncc2c1CCN(Cc1cnn(C)c1)C2 | -5.06% | 7.79% | 2.31% | 5.43% | -0.688% | -29% | 4.16% | -12.6% | 7.53% | 11.1% | 133%
CC(C)c1nccn1C1CCCN(C(=O)c2ccc3[nH]nnc3c2)C1 (stereo unspecified) | -8.55% | 7.79% | -5.52% | -4.53% | 9.89% | -1.05% | 19% | -2.41% | 4.76% | 11.8% | -22.9%
c1csc(-c2noc(CCCN3CCCC3Cn3cccn3)n2)c1 (stereo unspecified) | -4.94% | -13.5% | -5.55% | 4.78% | 0.849% | -6.41% | -1.98% | 0.955% | 4.43% | 1.24% | -1.71%
COc1cc2ncn(CC(=O)NCCCN(C)C)c(=O)c2cc1OC | -1.85% | 1.33% | -1.58% | 0.564% | -8.84% | -3.35% | 7.76% | -4.68% | 4.23% | -53.9% | -7.79%
O=C(Nc1ccc(F)cc1)N1C[C@H]2C[C@H](C(=O)N3CCOCC3)[C@@H](C1)O2 | -1.74% | 7.79% | 3.92% | 3.78% | 0.493% | 4.52% | 2.44% | 29.3% | 4.23% | 14.1% | -6.94%
